Compound activity (PubChem BioAssay)
A selection: hits, their analogues and other compounds. The true share with any hit is near 8%.
FMDV antiviral: foot and mouth disease virus antiviral activity | 410,000 tested, 1.2% active | Potency, µM (doses to about 57.9 µM), for inactives: top-dose activity change, negative = inhibition, most hits filed as inhibitors | AID 1159524 | FMDV antiviral cell-based qHTS; calls by dose curve; tested in HEK293T cells; also: read-out not given here; potency is read from the fitted curve at half-maximal effect; % is scaled to controls: 0 for no effect and ±100 for the full control effect; nearly all actives have a fitted effect of over 45% in size
SARS PLpro yeast: SARS-CoV PLP inhibition in yeast; S. cerevisiae expressing SARS-CoV PLpro, growth rescue; 330,000 tested, 0.19% active; Potency, µM (titrated, usually from 32.9 µM), for the others: at the highest dose activity, positive = growth rescue, usual class: activators; calls by dose curve; also: potency is read from the fitted curve at half-maximal effect; 0% is about no effect; nearly all actives have a fitted effect of over 55% in size
Lassa entry inh: Lassa virus entry inhibition; Lassa virus pseudotype entry inhibition, cell reporter; Potency, µM (doses to about 37.9 µM), for the others: top-dose activity change, negative = inhibition, usual class: inhibitors; 300,000 tested, 1.2% active; AID 540256; calls by dose curve; tested in HEK293 cells; also: potency is read from the fitted curve at half-maximal effect; % is scaled to controls: 0 for no effect and ±100 for the full control effect; nearly all actives have a fitted effect of over 50% in size
HCV inhibitor: inhibitors of hepatitis C virus infection; Potency, µM (series often up to 41.8 µM), inactives show at the highest dose activity change, negative = inhibition, hits mostly inhibitors; AID 651820; Huh7.5.1 HCVcc-Cre infection, luciferase reporter, 44 h; 340,000 tested, 3.4% active; active = well fitted inhibition curve with a large enough effect; inconclusive = small, poorly fitted or top-dose-only effect, or another doubt; inactive = no such curve, though single readings can be large or run the other way; also: potency is read from the fitted curve at half-maximal effect; % is scaled to controls: 0 for no effect and ±100 for the full control effect
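Luciferase read-out (15 sec integration) after a 15 min room-temperature substrate step quantifies HCVcc-Cre infection. Cells, 1,000 per well, had compound added 4 h post-plating, then virus at ~0.5 moi, and were cultured 44 h.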
HCMV inh: human cytomegalovirus inhibition | 410,000 tested, 4.5% active | activity change, negative = inhibition, % at 57.5 µM | HFF cells, HCMV-luciferase reporter, 72 h; active compounds read low; in the data active = activity change below about -60%; inconclusive = no clear call, values can overlap the other calls; inactive = above about -39%; also: % is scaled to controls: 0 for no effect and ±100 for the full control effect
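Compounds were evaluated in HFFs infected with an HCMV luciferase reporter virus (MOI 1 PFU/cell). Luciferase in lysates collected 72 h post infection served as the replication measure.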
Marburg entry inh: blocks Marburg virus binding to or entry into cells; Marburg virus pseudotyped entry inhibition, cell reporter; Potency, µM (titrated, usually from 37.8 µM), without a hit: at the top dose activity change, negative = inhibition, hits mostly inhibitors; 300,000 tested, 1.8% active; AID 540276; calls by dose curve; tested in HEK293 cells; also: potency is read from the fitted curve at half-maximal effect; % is scaled to controls: 0 for no effect and ±100 for the full control effect
* hit, by the source's call; [ ] = dose if it differs, or a comment.

O=S(=O)(c1ccc(OCC(O)CNC23CC4CC(CC(C4)C2)C3)c(Cl)c1)N1CCOCC1 (stereo unspecified) was read as FMDV antiviral -1%, SARS PLpro yeast 0%, Lassa entry inh -3%[46.1 µM], HCV inhibitor inconclusive, HCMV inh -12 and Marburg entry inh 2µM*.
Screening Fc1ccc(CCNc2ncnc3[nH]ncc23)cc1 returned FMDV antiviral -9%, Lassa entry inh -9%, HCV inhibitor inconclusive, HCMV inh -36 and Marburg entry inh -20%.
CCC1CSC(Nc2ccc(C(=O)/C=C/c3ccc(OC)c(OC)c3)cc2)=N1 (stereo unspecified) was read as FMDV antiviral 25µM*, SARS PLpro yeast -41%, Lassa entry inh 23µM*, HCV inhibitor inconclusive, HCMV inh -101* and Marburg entry inh inconclusive.
`O=C(Nc1ccc(N2CCOCC2)cc1)c1cccc(S(=O)(=O)N2CCCCCC2)c1` gave FMDV antiviral -15%, SARS PLpro yeast 2%, HCV inhibitor inconclusive and HCMV inh inconclusive.
For Cc1nnc(NC(=O)C2CC(=O)N(Cc3ccccc3)C2)s1 (stereo unspecified) the results were FMDV antiviral 1%, SARS PLpro yeast inconclusive, Lassa entry inh -10%[46.1 µM], HCV inhibitor 3%, HCMV inh -4 and Marburg entry inh -1%[46.1 µM].
`CN(C(=O)c1ccccc1)c1ccccc1C(=O)NCCc1ccccc1` gave FMDV antiviral 1%, SARS PLpro yeast 1%, Lassa entry inh 22%[46.1 µM], HCV inhibitor 5%, HCMV inh 35 and Marburg entry inh 0%[46.1 µM].
CC1CCCN(C(=O)CCNS(=O)(=O)c2ccc(Br)cc2)C1 (stereo unspecified) was read as FMDV antiviral -5%, SARS PLpro yeast inconclusive, Lassa entry inh -7%, HCV inhibitor 36%, HCMV inh -7 and Marburg entry inh 2%.
`Cc1ccsc1CN(C)CC(=O)Nc1ccc([N+](=O)[O-])cc1Cl` gave FMDV antiviral -14%, SARS PLpro yeast -33%, Lassa entry inh inconclusive, HCV inhibitor 13µM*, HCMV inh inconclusive and Marburg entry inh 10µM*.
Fc1ccc(Nc2nc3ccccc3c3nncn23)c(Cl)c1 was read as FMDV antiviral -10%, Lassa entry inh 0%[46.1 µM], HCMV inh -13 and Marburg entry inh -15%[46.1 µM].
Screening c1ccc(-c2ccc(C3=Nn4c(Cn5nnc6ccccc65)nnc4SC3)cc2)cc1 returned FMDV antiviral inconclusive, SARS PLpro yeast 3%, Lassa entry inh 11µM*, HCV inhibitor -65%, HCMV inh -27 and Marburg entry inh inconclusive.
COc1ccc(-c2ccc3c(c2)COCC(=O)N3CCN2CCOCC2)cc1 was read as HCMV inh -16.
Cc1ccc(C(=O)NCC(C)(C)N2CCOCC2)s1 was read as FMDV antiviral 9%, SARS PLpro yeast 0%, Lassa entry inh -2%, HCV inhibitor 21%, HCMV inh 54 and Marburg entry inh 9%.
Screening CCOc1ccccc1Nc1cc(C)nc2ccc(C)cc12 returned FMDV antiviral inconclusive, Lassa entry inh inconclusive, HCV inhibitor 6.3µM*, HCMV inh inconclusive and Marburg entry inh inconclusive.
For O=C(OCc1ccc(Br)cc1)c1cnc(Cl)c(Cl)c1 the results were FMDV antiviral 13%, SARS PLpro yeast -1%, HCV inhibitor 19%, HCMV inh -60* and Marburg entry inh -8%[46.1 µM].
For CC(=O)[C@@]1(C)OC(N)=C(C#N)[C@@H](c2ccccc2)C1(C#N)C#N the results were Marburg entry inh 0%.
Screening CCC(=O)Nc1ccc(C2C(=O)c3ccccc3C2=O)cc1 returned FMDV antiviral 20µM*, SARS PLpro yeast 1%, Lassa entry inh inconclusive, HCV inhibitor 2.8µM*, HCMV inh 147 and Marburg entry inh 10µM*.
For O=S(=O)(Nc1cccc(-c2nc3cccnc3s2)c1)c1ccc2c(c1)OCCO2 the results were FMDV antiviral 43%, SARS PLpro yeast -5%, HCV inhibitor inconclusive and HCMV inh -64*.
Cn1cccc1C(=O)N1CCC[C@@]2(CCN(c3ncccn3)C2)C1 was read as FMDV antiviral -9%.
CC(C)OCCCNC(=O)c1cn(C)c2ccc(S(=O)(=O)N(C)C3CCCCC3)cc2c1=O was read as FMDV antiviral 23%, SARS PLpro yeast -1%, Lassa entry inh inconclusive, HCV inhibitor -9%, HCMV inh -20 and Marburg entry inh -4%[46.1 µM].
